APP transl inh = APP translation inhibition; actives 0.82% (n = 190,000); SH-SY5Y APP 5'UTR-luciferase reporter, luminescence; inhibition, % at 2 µM;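 active means inhibition above a set limit, derived from the sample mean plus 3 SD, cut at about 45% in these data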
KLF5 inhibitor = kruppel-like factor 5 inhibition; inhibition, % at 5 µM; DLD-1 KLF5 promoter-luciferase reporter, luminescence; actives 0.23% (n = 290,000);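 active means inhibition above a per-plate limit of that plate's mean compound inhibition plus 3 SD, cut at about 60% in these data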;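 further: higher means less KLF5 promoter-driven luciferase light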
Ba/F3 V617F tox = loss of viability in JAK2V617F-driven Ba/F3 cells; inhibition, % at 5.6 µM; AID 1446; actives 1.1% (n = 220,000); Ba/F3 EpoR-JAK2V617F viability, ATP luminescence;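 active means inhibition above the campaign mean plus 3 SD over all tested compounds, cut at about 24% in these data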;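 further: cytokine-independent growth of Ba/F3 cells driven by EpoR plus mutant JAK2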
IEC-6 cytotox = counter-screen for KLF5 inhibitors: cytotoxicity in IEC-6 cells. inhibition, % at 5 µM. IEC-6 cytotoxicity, luminescence viability. AID 1825. actives 0.78% (n = 290,000); in the data active means inhibition above about 22%
aSyn 5UTR inh = MLPCN primary screen, SNCA 5' untranslated region; inhibition, % (tested at 7.5 µM); actives 0.82% (n = 300,000); AID 1813; alpha-synuclein 5'UTR reporter, inhibitor activity; in the data active means inhibition above about 60%;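 further: H4 neuroglioblastoma cells stably carrying SNCA 5'UTR luciferase fusion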
BaF3 parental = counter-screen for JAK2V617F inhibitors: parental Ba/F3 viability inhibitors. CellTiter-Glo ATP luminescence. inhibition, % at 5.6 µM. actives 1.1% (n = 220,000). AID 1486;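 active means inhibition above a per-campaign cutoff, the mean inhibition of all tested compounds plus 3 SD, cut at about 27% in these data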
Each line names hits and unclear results; the compound was inactive in the other large screens. In the library only some 2.2% were active in any assay of this set; here they are far more common.

Cc1cc(C)c(NC(=O)Cn2nnc(C(=O)NCc3ccc4c(c3)OCO4)c2N)c(C)c1	none (no result: APP transl inh, Ba/F3 V617F tox, BaF3 parental)
COc1ccc(OCc2cc(C(=O)N3CCC(c4ccccc4)CC3)no2)c(Cl)c1	none (no result: APP transl inh, Ba/F3 V617F tox, BaF3 parental)
CCn1c(C)cc(/C=C2/NC(=O)N(c3ccccc3)C2=O)c1C	Ba/F3 V617F tox 40
CC1=C(C#N)C(c2cccnc2)C2=C(N1)c1ccccc1C2=O (centres undefined)	none
COc1cccc2c1OCC(C(=O)O)C2 (centres undefined)	none
CCCSc1ccc2nc(-c3ccccc3)cn2c1	aSyn 5UTR inh 111
CC(C)(C)N(Cc1ccccc1)C(=O)COC(=O)CN1C(=O)NC2(CCCC2)C1=O	none (no result: APP transl inh, Ba/F3 V617F tox, BaF3 parental)
COc1ccc2nc(C)cc(N/N=C/c3ccc(F)cc3)c2c1	aSyn 5UTR inh 92.6 (no result: APP transl inh, Ba/F3 V617F tox, BaF3 parental)
O=C(NCc1ccc2c(c1)OCO2)c1cc([N+](=O)[O-])ccc1N1CCCCC1	APP transl inh 79, Ba/F3 V617F tox 63, IEC-6 cytotox 55, BaF3 parental 48
C#CC[N+](C)(C)CCCCCCCCCC	Ba/F3 V617F tox 79, aSyn 5UTR inh 75, BaF3 parental 79
NC1=NC2(CCCCC2)N(c2cccc(Cl)c2)C(N)=N1	Ba/F3 V617F tox 68.0, BaF3 parental 70.3
O=[N+]([O-])c1ccc(Cl)cc1Sc1nc2ccccc2o1	aSyn 5UTR inh 69
CC(C)COc1ccc(C(=O)Nc2sc3c(c2C(=O)O)CC(C)(C)OC3)cc1	aSyn 5UTR inh 63
CCC(C)Nc1nc(C)nc2c1oc1ccccc12 (centres undefined)	none (no result: APP transl inh)
CCN1C(=C(C#N)C#N)C=Cc2cc(C)ccc21	none
C#CC(=O)N(c1cccc(OC)c1)C(C(=O)NC1CCCC1)c1cccs1 (centres undefined)	Ba/F3 V617F tox 101.3, IEC-6 cytotox 99.7, aSyn 5UTR inh 92.3, BaF3 parental 79.7
Cc1ccccc1C(=O)N1CCC(n2nccc2NC(=O)CCOc2ccccc2)CC1	none (no result: APP transl inh, Ba/F3 V617F tox, BaF3 parental)
CCOC(=O)c1c(NC(=O)COC(=O)CCOc2ccccc2C)sc(C(=O)NC)c1C	none (no result: APP transl inh, KLF5 inhibitor, Ba/F3 V617F tox, IEC-6 cytotox, BaF3 parental)
COC(=O)c1ccc(NC(=O)CCN2C(=O)C3C4CCC(C4)C3C2=O)cc1 (centres undefined)	none (no result: APP transl inh, Ba/F3 V617F tox, BaF3 parental)
CN(C)c1ccc(N=Nc2ccc(C(=O)O)cc2)cc1	aSyn 5UTR inh 64.0 (no result: APP transl inh, Ba/F3 V617F tox, BaF3 parental)
COC(=O)c1[nH]c(C)c(/C(O)=C2\C(=O)C(=O)N(CCN3CCOCC3)C2c2cccs2)c1C (centres undefined)	none (no result: APP transl inh, KLF5 inhibitor, Ba/F3 V617F tox, IEC-6 cytotox, BaF3 parental)
CCn1cc(S(=O)(=O)NCCc2ccccc2OC)cn1	none (no result: APP transl inh, Ba/F3 V617F tox, BaF3 parental)
CSc1ccccc1NC(=O)CO/N=C(\C)c1cc2ccccc2o1	IEC-6 cytotox 36
O=C1C2C3c4ccccc4C(c4ccccc43)[C@@H]2C(=O)N1c1cccnc1 (some centres undefined)	none
N#C/C(=C\c1ccc([N+](=O)[O-])cc1)c1ccccn1	none
COc1ccccc1NS(=O)(=O)c1cccc(C(=O)NC2CCN(Cc3ccccc3)CC2)c1	aSyn 5UTR inh 83 (no result: APP transl inh, KLF5 inhibitor, Ba/F3 V617F tox, IEC-6 cytotox, BaF3 parental)
Cc1c(Cc2ccccc2)sc(/N=C/c2ccc3ccccc3c2)c1C(N)=O	APP transl inh 53 (no result: aSyn 5UTR inh)
CN1C[C@@H]2C[C@@H](C3=Cc4cc(Cl)ccc4OC3)N3CCC[C@@]23C1=O	none
O=[N+]([O-])c1ccc(Sc2nc3ccccc3o2)c([N+](=O)[O-])c1	APP transl inh 63
O=C(Nc1ccc(Cl)c(S(=O)(=O)N2CCOCC2)c1)c1cn2ccccc2n1	none
CCOc1ccccc1NS(=O)(=O)c1c(C)[nH]c(C)c1C(=O)N1CCCCC1	none (no result: APP transl inh, Ba/F3 V617F tox, BaF3 parental)
CCOC(=O)c1cnc2c(ccc3ccccc32)c1N	none (no result: APP transl inh, Ba/F3 V617F tox, BaF3 parental)
O=C(C1=C[C@@H](c2csc3ccccc23)C[C@@H](OCc2ccc(CO)cc2)O1)N1CCN(Cc2ccc3c(c2)OCO3)CC1	aSyn 5UTR inh 69
COc1ccc(Nc2oc(COc3ccc(Cl)cc3)nc2C#N)cc1	aSyn 5UTR inh 91
Cc1cccc(NS(=O)(=O)Cc2ccccc2)n1	APP transl inh 75.3
CCN(CC(=O)NC(=O)NC1CCCC1)Cc1ccccc1	none (no result: APP transl inh, KLF5 inhibitor, Ba/F3 V617F tox, IEC-6 cytotox, BaF3 parental)
CCOC(=O)CN1C2=NCCCN2c2ccccc21	none
C#CC[N+](C)(C)CCCCCCCC	Ba/F3 V617F tox 66, BaF3 parental 43
CCCCOCCCNC(=O)N[C@H](C(=O)OC)C(C)C	none
O=C(c1ccccn1)N1CCCC(N2CCN(c3ccccc3)CC2)C1 (centres undefined)	none (no result: APP transl inh, Ba/F3 V617F tox, BaF3 parental)
CCN(CC)c1ccc(/C=C2\SC(=O)N(C(C)C)C2=O)o1	Ba/F3 V617F tox 51.1, BaF3 parental 43.7 (no result: APP transl inh)
COC(=O)c1ccc2nc(C)cc(Nc3ccc(N(C)C)cc3)c2c1	none
CCCCCCCCCCCCCCCC[N+](C)(C)CC	aSyn 5UTR inh 101 (no result: APP transl inh, KLF5 inhibitor, Ba/F3 V617F tox, IEC-6 cytotox, BaF3 parental)
CCC1CCCCN1CCCNC(=O)CSc1nc2nc(C)c(Cc3ccc(C)cc3)c(C)n2n1 (centres undefined)	none (no result: APP transl inh, Ba/F3 V617F tox, BaF3 parental)
COc1ccc(OC)c(C2=Nn3c(nnc3-c3cc(OC)c(OC)c(OC)c3)SC2)c1	none
CCOc1ccc(CCNC(=O)CCCn2c(=O)c3cccn3c3cccnc32)cc1OCC	none (no result: APP transl inh, Ba/F3 V617F tox, BaF3 parental)
O=C1CCc2cc(NS(=O)(=O)c3ccccc3)cc3c2N1CC3	none (no result: APP transl inh, KLF5 inhibitor, Ba/F3 V617F tox, IEC-6 cytotox, BaF3 parental)
Cc1ccc(/C=N/NC(=O)Cc2ccc(Cl)cc2)c(O)c1	aSyn 5UTR inh 66 (no result: APP transl inh, Ba/F3 V617F tox, BaF3 parental)
O=[N+]([O-])c1c(Nc2ccccn2)cc(Cl)c2nonc12	IEC-6 cytotox 62.6 (no result: APP transl inh)
COC(=O)CCC(=O)c1oc2ccc(OC)cc2c1N	APP transl inh 64
O=C(NCCCN1CCOCC1)c1ccccc1	BaF3 parental 40
CCC(C)[C@H](NC(=O)NC(C)C)C(=O)O (some centres undefined)	BaF3 parental 91.8
COc1ccc(CNC(=O)c2c(C)oc3c2C(=O)c2ccccc2C3=O)cc1	aSyn 5UTR inh 103
O=C(/C=C/c1ccccc1)Nc1nc(-c2ccncc2)cs1	Ba/F3 V617F tox 39, BaF3 parental 43
COc1ccc(N=C2S/C(=C\c3ccc(C)o3)C(=O)N2CC(C)C)cc1	APP transl inh 89
CCOc1cc(S(=O)(=O)NCCCN2CCOCC2)ccc1F	none (no result: APP transl inh, Ba/F3 V617F tox, BaF3 parental)
c1ccc2nc(-c3ccc(N4CCOCC4)cc3)ccc2c1	aSyn 5UTR inh 103.7 (no result: APP transl inh)
C[N+]1=C(/C=C/Nc2ccccc2Cl)C(C)(C)c2ccccc21	Ba/F3 V617F tox 59, BaF3 parental 63
CCOC(=O)N1CCN(S(=O)(=O)c2ccc(C(=O)NNc3nc4ccc(Cl)cc4s3)cc2)CC1	aSyn 5UTR inh 67
COc1ccc(-c2nnc(NC(=O)c3ccc(S(=O)(=O)N4COCC4(C)C)cc3)o2)cc1	aSyn 5UTR inh 76, BaF3 parental 46
COc1cccc(CSc2nc3ccccc3cc2C=O)c1	APP transl inh 89, Ba/F3 V617F tox 50, aSyn 5UTR inh 71, BaF3 parental 36
COc1ccc(C2=NN(C(=O)CSc3nnc(C)n3C)C(c3ccco3)C2)cc1 (centres undefined)	none
Cc1ccc(C#CC[N+]2(C)CCCCC2)cc1	Ba/F3 V617F tox 54, BaF3 parental 57 (no result: APP transl inh)

Source: PubChem
